Screening results: PubChem BioAssay, National Center for Advancing Translational Sciences (NCATS)
The list is not random: actives were taken first. Their share in the collection is about 3%.
TbPYK inhibitor = inhibitors of Trypanosoma brucei pyruvate kinase. TbPYK enzyme, Kinase-Glo Plus ATP luminescence, 45 min. Potency, µM (series often up to 76.8 µM), usual class: inhibitors. 0.12% of 410,000 active. AID 624173; note: nearly all actives have a fitted effect of over 50% in size
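Assay buffer: 50 mM TEA pH 7.2, 100 mM KCl, 10 mM MgCl2, 0.05% BSA, 0.01% Tween-20. Pyruvate kinase from T. brucei plus substrate met compound, then ADP (130 uM final). Luminescence was read post 45 min RT.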
Sm TGR inh = inhibitors of Schistosoma mansoni thioredoxin glutathione reductase; Potency, µM (doses to about 114 µM), usual class: inhibitors; purified TGR, DTNB reduction, TNB absorbance 405 nm; Q962Y6; 3% of 360,000 active; note: nearly all actives have a fitted effect of over 60% in size
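TGR 20 nM + NADPH 100 uM (dispensed conc.), cpd preinc 15 min RT; start with NADPH (500 uM addition) then DTNB (15 mM addition). Kinetic TNB absorbance, 405 nm filter. Four-parameter Hill fit across titration.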
RE007 growth inh = less growth of the S. pombe RE007 Vpr strain; S. pombe RE007 Vpr strain, BacTiter-Glo ATP luminescence, 24 h; Potency, µM (doses to about 92.2 µM), most hits filed as inhibitors; 0.21% of 360,000 active; AID 651644; active = well fitted falling curve with a large enough effect; inconclusive = small, poorly fitted or top-dose-only effect; inactive = no such curve, though single readings can be large or run the other way; note: nearly all actives have a fitted effect of over 50% in size
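Fission yeast strain RE007, carrying one chromosomally integrated HIV-1 vpr copy, was seeded at OD 0.01 in PMG+AL medium with 23 nL pinned compound. After 24 h at 30 °C and 99% humidity, viability was read by BacTiter-Glo luminescence.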
LmPK inhibitor = blocks Leishmania mexicana pyruvate kinase activity; Q27686; 0.37% of 290,000 active; Potency, µM (titrated, usually from 57.5 µM), usual class: inhibitors; purified LmPK, Kinase-Glo ATP luminescence, 1 h
Target sequence (Q27686 whole entry, looked up): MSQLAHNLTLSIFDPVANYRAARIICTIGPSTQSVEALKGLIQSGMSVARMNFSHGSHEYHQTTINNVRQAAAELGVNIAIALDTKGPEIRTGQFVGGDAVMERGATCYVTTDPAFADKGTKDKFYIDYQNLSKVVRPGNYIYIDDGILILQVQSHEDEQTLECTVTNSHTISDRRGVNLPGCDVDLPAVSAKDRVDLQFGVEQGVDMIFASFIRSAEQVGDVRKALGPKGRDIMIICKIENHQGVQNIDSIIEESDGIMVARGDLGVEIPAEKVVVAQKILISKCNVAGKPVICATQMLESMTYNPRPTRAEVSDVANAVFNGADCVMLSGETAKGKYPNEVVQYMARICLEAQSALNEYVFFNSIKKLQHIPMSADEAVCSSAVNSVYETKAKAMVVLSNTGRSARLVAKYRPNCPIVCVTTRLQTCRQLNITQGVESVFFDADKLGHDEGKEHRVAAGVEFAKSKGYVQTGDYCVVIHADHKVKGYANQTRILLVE
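In 50 mM imidazole pH 7.2 with 7 mM MgCl2, LmPK (0.1 nM) turned over PEP (0.5 mM) and ADP (0.1 mM) for 1 h at room temperature. Luciferase read-out of ATP.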
A number is an active result; – = inactive; ? = inconclusive; · = no result shown; [ ] = another dose, or the depositor's remark. Unless noted, calls come from the whole dose curve; as a rule, active = well fitted curve in the direction sought with a large enough effect; inconclusive = small, poorly fitted or top-dose-only effect, or another doubt; inactive = no such curve, though single readings can be large; an effect the other way counts as inactive or inconclusive.

SMILES	TbPYK inhibitor	Sm TGR inh	RE007 growth inh	LmPK inhibitor
CN=c1scc(C)n1/N=C/c1ccc(O)cc1	–	–	–	–
O=C1c2ccccc2C(=O)N1CCc1nc2ccccc2c(=O)n1Cc1ccco1	–	35.5µM	–	–
COc1ccc(CNC(=O)CCS(=O)(=O)c2cccc3nonc23)cc1	–	12.6µM	–	–
Clc1cccc(C2Nc3cccc4cccc(c34)N2)c1Cl	–	–	–	–
Cc1ccc2nc(NC(=S)NC(=O)c3ccc(OC(C)C)cc3)sc2c1	–	0.71µM	–	13µM
O=C1NC(=O)C(=Cc2cc3c(cc2[N+](=O)[O-])OCO3)C(=O)N1	?	?	–	–
COc1ccc(OC)c(N2C(=O)NC(=O)/C(=C\c3ccc([N+](=O)[O-])s3)C2=O)c1	?	11µM	?	–
O=C(CCc1nnc(-c2ccc3c(c2)OCO3)o1)NC(c1ccccn1)C(F)(F)F (configuration not stated)	–	–	–	–
Cc1n[nH]c(=S)n1Cc1ccccc1	–	–	–	–
COc1ccccc1-c1cccc([C@@H]2C[C@H]3[C@H](CON3C)CN2S(=O)(=O)c2ccccc2C)c1	–	·	–	·
c1ccc(C2[C@H]3CN(CC4CCCCC4)[C@H](c4ccccc4)C34CC2(c2ccccc2)C4)cc1 (some centres not stated)	–	–	–	–
CC(C)(C)C(=O)Nc1nc2c(s1)CN(Cc1ccccc1)CC2	–	25µM	–	–
COc1cc(NC(=O)c2cc(Cl)c(OC)c(Cl)c2)ccc1NC(=O)c1cc2ccccc2o1	–	–	·	·
CCn1c(C)cs/c1=N\S(=O)(=O)c1ccccc1	–	–	–	·
COc1ccc(C(=O)CCS(=O)(=O)c2ccc(C)cc2)cc1OC	–	0.447µM	?	–
Cc1cc(O)c(C(c2ccc(Cl)cc2)N2CCN(c3ccccc3)CC2)c(=O)n1Cc1ccco1 (configuration not stated)	–	5.01µM	·	·
CC(/C=C\C=C\c1ccccc1)=N\NC(=O)c1cncc(Br)c1	–	39.8µM	–	–
CCCNC(=O)Cn1nc(-c2ccc(OC)cc2)c2cnc3ccc(F)cc3c21	–	–	·	·
COc1ccc(NC(=O)CCl)cn1	·	14µM	·	–
COc1ccc(C2=NOC3(CC(=O)N(c4ccc(F)cc4)C3=O)C2)cc1 (configuration not stated)	–	20µM	–	–
CCCCNC(=O)CS(=O)Cc1nc(-c2ccc(C)cc2)oc1C (configuration not stated)	–	45µM	–	–
CCOC(=O)Nc1ccc2c(c1)nc1n2CCN(CCOC)C1	–	–	–	–
CCOC(=O)c1sc2nc(CN3CCCCC3)nc(Cl)c2c1C	–	–	–	–
C/C=C/C=C/C(=O)N1CC2(CC(c3cccc(NC(=O)/C=C/C)c3)=NO2)C[C@@H]1C(N)=O (some centres not stated)	–	?	–	–
N/C(Cc1cccc2ccccc12)=N\OC(=O)c1ccc(Br)o1	·	45µM	·	–
SMILES	TbPYK inhibitor	Sm TGR inh	RE007 growth inh	LmPK inhibitor
COc1cc(/C=C2\C(=O)NC(=O)N(c3ccccc3)C2=O)cc(OC)c1OC	?	?	–	–
COc1cc(OC)c(NC(=O)c2c3c(nc4ccccc24)C(=O)N(C2CCCCC2)C3)cc1Cl	–	?	·	·
O=C(/C=C/c1ccccc1)N1CCC[C@H]1CO	–	–	–	–
Cc1ccc(Cl)cc1NC(=O)C1CC(=O)Nc2ncnn21 (configuration not stated)	–	–	–	–
Cc1cc(NC(=O)c2ccc(NC(=O)CCS(=O)(=O)c3cccs3)cc2)ccc1Br	–	–	·	·
CCOC(=O)c1c(C)n(Cc2ccc(F)cc2)c2ccc(O)cc12	?	–	–	18µM
Cc1cc(-c2cc(-c3ccc(Cl)cc3)nc(N)c2C#N)co1	?	3.2µM	45µM	–
CCCOc1ccc(N2C(=O)CC(SCc3nc4ccccc4[nH]3)C2=O)cc1 (configuration not stated)	–	?	63µM	–
CCOC(=O)c1ccc(NC(=O)c2cnn(-c3ccc(C)cc3C)c2C2CCN(C(=O)OC(C)(C)C)CC2)cc1	–	–	·	·
O=C(NCc1ccc2c(c1)OCO2)c1nc(S(=O)(=O)Cc2ccccc2)ncc1Cl	–	3.2µM	–	–
Cc1cccc(Cn2c(=O)n(-c3cc(C)cc(C)c3)c(=O)c3oc4ccccc4c32)c1	–	–	·	·
O=C(O[C@@H]1Cc2c(O)cc(O)cc2O[C@@H]1c1cc(O)c(O)c(O)c1)c1cc(O)c(O)c(O)c1	·	11µM	·	–
CN1CCN(C(c2ccccn2)c2cc(Cl)c3cccnc3c2O)CC1 (configuration not stated)	–	1.3µM	?	–
Cc1ccc(C2C(C#N)=C(N)Oc3c2oc(CO)cc3=O)o1 (configuration not stated)	–	39.8µM	–	–
Cc1ccccc1CN1CCCN(CC(=O)Nc2ccc(F)cc2)S1(=O)=O	–	–	·	·
O=C1c2oc3ccc(Cl)cc3c(=O)c2C(c2ccco2)N1CCN1CCOCC1 (configuration not stated)	–	35µM	–	–
O=C(CN1CC[C@@]2(O)CCCC[C@H]2[C@@H]1c1ccc(F)cc1)NCc1ccco1	–	40µM	–	–
COCCNC(=O)CS(=O)Cc1nc(-c2ccc(Cl)cc2)oc1C (configuration not stated)	–	?	–	–
CN1C(=O)CC(Nc2cccc3cccc(N)c23)C1=O (configuration not stated)	–	31.6µM	–	–
CCn1cc(-c2n[nH]c(=S)n2-c2ccc(C)cc2Br)c(=O)c2ccc(C)nc21	?	–	–	7.9µM
COC(=O)c1sc(NC(=O)/C=C/c2ccc(C)o2)nc1C	–	45µM	–	–
CC(C)c1ccc(NS(=O)(=O)c2ccc3nc(-c4ccccc4)[nH]c3c2)cc1	–	–	·	·
Cc1ccc(C)c(S(=O)(=O)N2CCN(C(=O)/C=C/c3ccco3)CC2)c1	–	4µM	–	·
Cc1cccc(N2C(=O)CC(Sc3ccccc3C(=O)O)C2=O)c1 (configuration not stated)	–	14.1µM	5.62µM	–
Cc1ccc(CN(C)C(=O)c2ccc(S(=O)(=O)N(C)c3ccccc3)cc2)o1	?	11.2µM	–	·
SMILES	TbPYK inhibitor	Sm TGR inh	RE007 growth inh	LmPK inhibitor
c1ccc(-c2nc(-c3ccco3)cs2)nc1	?	22µM	?	–
CCCn1c(N)c(N(CCOC)C(=O)c2cc(-c3ccco3)nc3ccccc23)c(=O)[nH]c1=O	–	18µM	–	–
C#CCOCCOCCOCCNc1nc(N2CCN(C(=O)[C@H](CCCCN)n3cc(C(N)[C@H](C)CC)nn3)CC2)nc(N2CCN(C(=O)[C@H](CCC(=O)O)n3cc(C(N)[C@H](C)CC)nn3)CC2)n1 (some centres not stated)	–	16µM	–	–
CC(C)C(=O)N1CCN(c2nc(-c3ccc(Cl)cc3)cs2)CC1	–	31.6µM	?	–
CCOC(=O)c1ccc(N2CSC3=C(C#N)C(c4cccs4)CC(=O)N3C2)cc1 (configuration not stated)	?	–	–	–
COc1ccc(CNC(=O)C(=O)NCC(c2ccco2)S(=O)(=O)c2ccc(C)cc2)cc1 (configuration not stated)	–	–	·	·
